KB-3-1 tox: qHTS assay for MDR1-selective chemotherapeutics: Primary screen using the parental adenocarcinoma cell KB-3-1. 400,000 tested, 1.4% active. KB-3-1 viability, CellTiter-Glo ATP luminescence, 72 h. AID 1347075, 2019. Potency, µM (titrated, usually from 46.1 µM), actives largely listed as cytotoxic; also: nearly all actives have a fitted effect of over 60% in size
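Parental KB-3-1 viability, qHTS format: 72 h compound exposure, 37 °C; CellTiter-Glo; media-only wells and DMSO plates as controls; concentration-effect fits on corrected data.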
KB-V1 cytotox: qHTS assay for MDR1-selective chemotherapeutics: Primary screen using the drug-selected MDR subline cells KB-V1; KB-V1 MDR cells viability, CellTiter-Glo, 72 h; Potency, µM (titrated, usually from 46.1 µM), actives largely listed as cytotoxic; 400,000 tested, 3.4% active; AID 1347076, 2019; also: nearly all actives have a fitted effect of over 60% in size
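Cells of the MDR subline KB-V1 are plated, dosed with compound at multiple concentrations, and incubated 72 h at 37 degrees C; CellTiter-Glo is then added and luminescence read after 10 min.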
HT1080NT lethal: qHTS for induction of synthetic lethality in tumor cells producing 2HG: qHTS for the HT-1080-NT fibrosarcoma cell line; HT-1080-NT fibrosarcoma viability, CellTiter-Glo ATP luminescence, 48 h; Potency, µM (highest dose often 46.1 µM), without a hit: top-dose activity, negative = less viability, hits mostly cytotoxic; 360,000 tested, 1.6% active; AID 686970, 2013;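 also: NT is the 2HG producing partner of a matched IDH1 knockdown line; 0% = DMSO-treated cells and -100% = media-only wells without cells; nearly all actives have a fitted effect of over 55% in size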
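Viability by CellTiter-Glo luminescence after 48 h compound exposure at 37C of HT-1080-NT cells (750/well, RPMI, 5% FBS). % activity scaled between DMSO wells and medium-only wells, then curve-fitted and categorized by curve class.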
DT40 TDP1 no CPT: qHTS for Inhibitors of human tyrosyl-DNA phosphodiesterase 1 (TDP1): qHTS in cells in absence of CPT; Potency, µM (doses to about 46.2 µM), for the others: at the top dose activity change, negative = growth inhibition, hits mostly inhibitors; 420,000 tested, 15% active; DT40 Tdp1-/- hTDP1 cells, no CPT, ATP luminescence, 48 h; also: nearly all actives have a fitted effect of over 55% in size
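No-CPT arm: Tdp1-/-;hTDP1 DT40 cells (400/well) plus compounds, incubated ≥48 hr at 37 °C. Readout CellTiter-Glo luminescence.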
DT40 TDP1 CPT: qHTS for Inhibitors of human tyrosyl-DNA phosphodiesterase 1 (TDP1): qHTS in cells in presence of CPT. chicken DT40 Tdp1-/-;hTDP1 cells + 20 nM CPT, ATP luminescence, 48 h. 420,000 tested, 12% active. Potency, µM (top dose mostly 46.2 µM), inactives show at the top dose activity change, negative = growth inhibition, hits mostly inhibitors; also: nearly all actives have a fitted effect of over 55% in size
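Chicken DT40 Tdp1-/- cells stably complemented with human TDP1 were seeded at 400 cells/well in medium containing 20 nM camptothecin, exposed to pin-transferred compounds, and grown at 37 °C for at least 48 hr. Viability was read as ATP luminescence.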
HT1080 IDH1KD tx: qHTS for induction of synthetic lethality in tumor cells producing 2HG: qHTS for the HT-1080-IDH1KD cell line; HT-1080 IDH1 knockdown viability, ATP luminescence, 48 h; Potency, µM (top dose mostly 46.1 µM), for the others: at the top dose activity, negative = toxicity, most hits filed as cytotoxic; 360,000 tested, 2% active; AID 686971, 2013;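 also: 0% = DMSO wells and -100% = cell-free medium wells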
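Knockdown cells (IDH1KD HT-1080) received compounds 2 h after plating at 750 cells/well and were kept 48 h at 37 °C in 5% FBS RPMI. A CellTiter-Glo luminescence read gave % activity for curve fitting.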
Starred values were filed as active, the others as inactive; i = inactive; u = inconclusive; x = no result given; [ ] = another dose, or the depositor's remark. Compounds with a hit are over-represented: about 19% of the library has one in this group of screens. Calls follow the shape of the dose curve; as a rule, active = well fitted curve in the direction sought with a large enough effect; inconclusive = small, poorly fitted or top-dose-only effect, or another doubt; inactive = no such curve, though single readings can be large; an effect the other way counts as inactive or inconclusive. Unless noted, % is scaled to controls: 0 for no effect and ±100 for the full control effect; potency is read from the fitted curve at half-maximal effect.

SMILES	KB-3-1 tox	KB-V1 cytotox	HT1080NT lethal	DT40 TDP1 no CPT	DT40 TDP1 CPT	HT1080 IDH1KD tx
COc1ccc([C@H]2CC(=O)C=C(c3ccccc3Oc3ccccc3)C2)cc1	i	i	-20%	u	u	-6%
COCC(C)NC(=O)c1cc2c(=O)n3cccc(C)c3nc2s1 (centres undefined)	i	i	x	-21%	-18%	x
NC(=Nc1c([N+](=O)[O-])cnc2ccccc12)N1CCOCC1	i	i	7%	-9%	-20%	6%
COCCNC(=O)C(c1ccco1)N(C(=O)Cn1nnc2ccccc21)c1cccc(C)c1C (centres undefined)	i	i	14%	u	-7%	14%
Cc1cc(C)c(C(N)=O)c(SCC(=O)c2cc(C)c(C)cc2C)n1	i	u	-16%	-26%	-27%	-24%
OCCNc1nc(Nc2ccccc2)nc2ccccc12	i	u	-14%	13µM*	10µM*	-11%
COc1cc(C(=O)NCC(=O)N/N=C/c2ccccn2)cc(OC)c1OC	i	i	12%	-3%	14%	14%
Cc1cc2oc(=O)cc(CN3CCN(c4ccc(Cl)c(Cl)c4)CC3)c2cc1Cl	i	i	23%	-1%	-12%	4%
O=C(CC1SC(=O)N(c2ccccc2)C1=O)Nc1cccc2ccccc12 (centres undefined)	i	i	-2%	5.2µM*	3.3µM*	-2%
CCCCN(Cc1nc2ccccc2c(=O)[nH]1)C(=O)COc1ccc(F)cc1Cl	i	i	-17%	15µM*	18µM*	-7%
COc1cccc(N=Nc2ccc(O)c3ncccc23)c1	4.6µM*	i	u	2.6µM*	2.6µM*	u
COc1cc(S(=O)(=O)N2CCOCC2)ccc1NC(=O)c1cc2c(s1)CCC2	i	i	-12%	26µM*	16µM*	-10%
CC(C)(C)CN1CCN(Cc2c[nH]c3ccccc23)CC1CCO (centres undefined)	i	i	2%	8.2µM*	8.2µM*	-6%
Nn1c(SCC(=O)N2CCCC2)nnc1-c1cccs1	i	i	0%	-11%	-4%	0%
CCC1CN(CCNC(=O)c2cccc(C(=O)OC)c2)Cc2cc(OC)ccc2O1 (centres undefined)	x	x	x	-26%	4%[9.04 µM]	x
CC(=O)c1ccc2c(c1)c(C#N)c1ccccc1[n+]2[O-]	u	i	-5%	18µM*	13µM*	-6%
Cc1ccc(-n2c(C)c([N+](=O)[O-])c3ccc(O)c(CN(C)C)c32)cc1	i	i	-10%	u	u	-8%
Cc1ccc([N+](=O)[O-])c(Oc2ncnc3c2oc2ccccc23)c1	i	i	x	u	u	x
COc1ccccc1NC(=O)C(C)Sc1nc2ccccc2c(=O)n1CC1CCCO1 (centres undefined)	i	i	3%	-24%	u	-5%
COC(c1ccc2c(c1)CN(C(=O)Cn1nc(C)c3ccccc3c1=O)CCO2)C1CCCCC1 (centres undefined)	x	x	x	-17%	-2%[9.04 µM]	x
CCOC(=O)N1CCC(Nc2c(OCC)c(=O)c2=O)CC1	i	u	1%	3%	23%	4%
CC(C)(C)C(=O)Nc1sc(-c2ccccc2)cc1C(=O)O	6.5µM*	u	u	u	u	u
O=C(Nc1cccnc1)C1Cc2c(-c3ccc4c(c3)OCO4)ccnc2O1 (centres undefined)	i	u	u	1µM*	21µM*	u
Cc1ccc(CNc2nc(C)cs2)cc1	i	i	2%	-28%	-3%	-4%
Cc1cc([N+](=O)[O-])nn1CCCC(=O)Nc1sc2c(c1C(N)=O)CCCC2	i	i	16%	18µM*	u	6%
SMILES	KB-3-1 tox	KB-V1 cytotox	HT1080NT lethal	DT40 TDP1 no CPT	DT40 TDP1 CPT	HT1080 IDH1KD tx
CC(C)(C)NC(=O)CN(Cc1cccs1)C(=O)CCN1CCc2ccccc21	i	i	3%	-21%	u	-1%
Cc1nc(C)n(CC(=O)NCC2Cc3cc(-c4cccc(OC(F)(F)F)c4)ccc3O2)n1 (centres undefined)	x	x	x	0.018µM*	-91%	x
Cc1cc(C)cc(C(=O)N2CC(C)SC2=Nc2cccc(S(=O)(=O)N(C)C)c2)c1 (centres undefined)	i	i	-16%	u	u	-19%
Cn1c(SCC(=O)N2CCN(c3ccccc3)CC2)nnc1-c1c[nH]c2ccccc12	i	i	-5%	u	u	-17%
Cn1c(=O)cc(OCCCC(=O)NC2CCCC2)c2ccccc21	i	15µM*	u	u	u	-27%
CSc1ccc(CNC(=O)CCn2ccc3cc(S(=O)(=O)N4CCCC4)ccc32)cc1	u	u	-20%	u	u	-13%
CCOC(=O)C1(CC2CC2)CCN(Cc2cn[nH]c2-c2cccc(F)c2)CC1	i	i	-5%	18µM*	u	-4%
CC(C)(C)c1ccc(C(=O)NCC(c2cccs2)S(=O)(=O)c2ccc(F)cc2)cc1 (centres undefined)	u	u	x	21µM*	18µM*	x
CC(=O)Nc1ccc(C2=CC(=O)C[C@H](c3ccc(Cl)cc3)C2)cc1	i	i	-12%	16µM*	18µM*	-18%
CC(=O)c1ccc(N2CCC(c3cc(-c4ccc(Cl)cc4Cl)n[nH]3)CC2)c([N+](=O)[O-])c1	u	15µM*	14µM*	6.5µM*	4.1µM*	u
CCC1CN(C(=O)N2CCC(C(=O)NCc3ccc(N(C)C)cc3)CC2)c2ccccc2O1 (centres undefined)	x	x	x	u	16µM*	x
